From publication PMC11006913 come the findings set out here.

What all share (assay): PBM; 200 nM protein, PBS
Common to all, as to conditions: dsDNA, one strand shown

For one assay, the target named is HOXC10 (Homo sapiens, UniProt Q9NYD6 254-340).
Another assay concerns the target HOXC9 (Homo sapiens, UniProt P31274 178-260).
Assay [1] deals with NKX3-2 (Homo sapiens, UniProt P78367 192-278, P234S).
In assay [2] the target is NKX3-2 (Homo sapiens, UniProt P78367 192-278).
Assay [3] has as its target HOXD13 (Homo sapiens, UniProt P35453 263-343, T313R).
Assay [4] addresses HOXD13 (Homo sapiens, UniProt P35453 263-343).
Assay [5] concerns the target HOXD13 (Homo sapiens, UniProt P35453 263-343, T313A).

Chain of HOXD13 (Homo sapiens, UniProt P35453 263-343) (P35453 263-343): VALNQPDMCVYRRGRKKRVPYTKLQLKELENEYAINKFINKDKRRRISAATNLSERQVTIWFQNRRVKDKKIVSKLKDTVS
Chain of HOXD13 (Homo sapiens, UniProt P35453 263-343, T313A) (P35453 263-343 T313A): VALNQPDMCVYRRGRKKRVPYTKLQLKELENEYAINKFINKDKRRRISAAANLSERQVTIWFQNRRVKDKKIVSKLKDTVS
Chain of HOXD13 (Homo sapiens, UniProt P35453 263-343, T313R) (P35453 263-343 T313R): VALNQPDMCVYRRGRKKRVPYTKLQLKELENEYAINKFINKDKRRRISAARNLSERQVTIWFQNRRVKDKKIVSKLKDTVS
Chain of HOXC9 (P31274 178-260): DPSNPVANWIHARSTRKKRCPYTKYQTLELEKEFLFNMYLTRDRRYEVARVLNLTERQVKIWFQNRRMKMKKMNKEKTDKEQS
Chain of HOXC10 (Q9NYD6 254-340): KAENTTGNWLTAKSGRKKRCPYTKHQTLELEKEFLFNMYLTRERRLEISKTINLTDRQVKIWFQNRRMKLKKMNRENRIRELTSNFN
Chain of NKX3-2 (Homo sapiens, UniProt P78367 192-278, P234S) (P78367 192-278 P234S): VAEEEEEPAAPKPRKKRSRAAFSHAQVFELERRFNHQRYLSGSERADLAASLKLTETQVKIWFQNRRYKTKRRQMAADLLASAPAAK
Chain of NKX3-2 (Homo sapiens, UniProt P78367 192-278) (P78367 192-278): as the sequence (P78367 192-278 P234S) above, with S43P counted along it

On to CGTAATTA, for which the binding signal with HOXC10 is 12.3 upbm affinity estimate (log intensity, higher = more binding, comparable within an allelic series); with HOXC9, 12.8 upbm affinity estimate (log intensity, higher = more binding, comparable within an allelic series).

Turning to GCTAATTA, the binding signal is 12.6 upbm affinity estimate (log intensity, higher = more binding, comparable within an allelic series) with HOXC9; 11.7 upbm affinity estimate (log intensity, higher = more binding, comparable within an allelic series) in the assay with NKX3-2 [1]; 11.7 upbm affinity estimate (log intensity, higher = more binding, comparable within an allelic series) in the assay with NKX3-2 [2].

Turning to CTAATTAA, the binding signal with HOXC10 is 12.2 upbm affinity estimate (log intensity, higher = more binding, comparable within an allelic series); with HOXC9, 12.6 upbm affinity estimate (log intensity, higher = more binding, comparable within an allelic series); with HOXD13 [3] it was 10.8 upbm affinity estimate (log intensity, higher = more binding, comparable within an allelic series); in the assay with HOXD13 [4] it was 11.8 upbm affinity estimate (log intensity, higher = more binding, comparable within an allelic series); with HOXD13 [5], 11.6 upbm affinity estimate (log intensity, higher = more binding, comparable within an allelic series).

On to GCAATTAA, for which the binding signal with HOXC10 was 12.4 upbm affinity estimate (log intensity, higher = more binding, comparable within an allelic series); with HOXC9, 13.1 upbm affinity estimate (log intensity, higher = more binding, comparable within an allelic series).

Turning to GTAATTAA, the binding signal with HOXC10 is 12.7 upbm affinity estimate (log intensity, higher = more binding, comparable within an allelic series); with HOXC9, 13.2 upbm affinity estimate (log intensity, higher = more binding, comparable within an allelic series).

AATTAATG: the binding signal is 12.2 upbm affinity estimate (log intensity, higher = more binding, comparable within an allelic series) in the assay with HOXC10 and 12.8 upbm affinity estimate (log intensity, higher = more binding, comparable within an allelic series) with HOXC9.

Take AATTAATA: the binding signal was 12.2 upbm affinity estimate (log intensity, higher = more binding, comparable within an allelic series) in the assay with HOXC10; 12.7 upbm affinity estimate (log intensity, higher = more binding, comparable within an allelic series) with HOXC9; 10.9 upbm affinity estimate (log intensity, higher = more binding, comparable within an allelic series) in the assay with HOXD13 [3]; 11.7 upbm affinity estimate (log intensity, higher = more binding, comparable within an allelic series) with HOXD13 [4]; 11.7 upbm affinity estimate (log intensity, higher = more binding, comparable within an allelic series) in the assay with HOXD13 [5].

For GGTAATTA, the binding signal in the assay with HOXC10 is 12.5 upbm affinity estimate (log intensity, higher = more binding, comparable within an allelic series); in the assay with HOXC9, 13.1 upbm affinity estimate (log intensity, higher = more binding, comparable within an allelic series); in the assay with NKX3-2 [1], 11.7 upbm affinity estimate (log intensity, higher = more binding, comparable within an allelic series); with NKX3-2 [2] it was 11.7 upbm affinity estimate (log intensity, higher = more binding, comparable within an allelic series).

For the sequence AGTAATTA, the binding signal was 12.3 upbm affinity estimate (log intensity, higher = more binding, comparable within an allelic series) with HOXC10 and 13 upbm affinity estimate (log intensity, higher = more binding, comparable within an allelic series) with HOXC9.

ATTAATGA: the binding signal with HOXC10 was 12.5 upbm affinity estimate (log intensity, higher = more binding, comparable within an allelic series); with HOXC9, 13 upbm affinity estimate (log intensity, higher = more binding, comparable within an allelic series); in the assay with HOXD13 [3], 10.7 upbm affinity estimate (log intensity, higher = more binding, comparable within an allelic series); with HOXD13 [4] it was 11.9 upbm affinity estimate (log intensity, higher = more binding, comparable within an allelic series); with HOXD13 [5] it was 11.7 upbm affinity estimate (log intensity, higher = more binding, comparable within an allelic series).

As for TTAATTAA, the binding signal with HOXC10 was 12.4 upbm affinity estimate (log intensity, higher = more binding, comparable within an allelic series); in the assay with HOXC9 it was 12.8 upbm affinity estimate (log intensity, higher = more binding, comparable within an allelic series).

For GATAATTA, the binding signal is 12.2 upbm affinity estimate (log intensity, higher = more binding, comparable within an allelic series) with HOXC10 and 12.8 upbm affinity estimate (log intensity, higher = more binding, comparable within an allelic series) in the assay with HOXC9.

For AATAATTA, the binding signal with HOXC10 is 12.2 upbm affinity estimate (log intensity, higher = more binding, comparable within an allelic series); with HOXC9 it was 12.7 upbm affinity estimate (log intensity, higher = more binding, comparable within an allelic series).

As to ATAATTAT, the binding signal with HOXC10 is 12.3 upbm affinity estimate (log intensity, higher = more binding, comparable within an allelic series); with HOXC9 it was 12.9 upbm affinity estimate (log intensity, higher = more binding, comparable within an allelic series).

ATAATTAC: the binding signal in the assay with HOXC10 was 12.4 upbm affinity estimate (log intensity, higher = more binding, comparable within an allelic series); with HOXC9, 13 upbm affinity estimate (log intensity, higher = more binding, comparable within an allelic series).

Consider CATAATTA, for which the binding signal in the assay with HOXC10 is 12.3 upbm affinity estimate (log intensity, higher = more binding, comparable within an allelic series); with HOXC9, 12.8 upbm affinity estimate (log intensity, higher = more binding, comparable within an allelic series).

Take ATAATTAA: the binding signal with HOXC10 is 12.5 upbm affinity estimate (log intensity, higher = more binding, comparable within an allelic series); with HOXC9 it was 12.9 upbm affinity estimate (log intensity, higher = more binding, comparable within an allelic series).

As for AATTAATT, the binding signal with HOXC10 is 12.2 upbm affinity estimate (log intensity, higher = more binding, comparable within an allelic series); with HOXC9, 12.8 upbm affinity estimate (log intensity, higher = more binding, comparable within an allelic series).

For TAATTATA, the binding signal in the assay with HOXC10 is 12.3 upbm affinity estimate (log intensity, higher = more binding, comparable within an allelic series); with HOXC9 it was 12.8 upbm affinity estimate (log intensity, higher = more binding, comparable within an allelic series); with HOXD13 [3], 10.7 upbm affinity estimate (log intensity, higher = more binding, comparable within an allelic series).

With CTTAATTA, the binding signal in the assay with HOXC10 was 12.2 upbm affinity estimate (log intensity, higher = more binding, comparable within an allelic series); with HOXC9 it was 12.6 upbm affinity estimate (log intensity, higher = more binding, comparable within an allelic series).

With ATTAATTA, the binding signal is 12.6 upbm affinity estimate (log intensity, higher = more binding, comparable within an allelic series) with HOXC10; 13.2 upbm affinity estimate (log intensity, higher = more binding, comparable within an allelic series) with HOXC9; 10.8 upbm affinity estimate (log intensity, higher = more binding, comparable within an allelic series) with HOXD13 [3]; 11.8 upbm affinity estimate (log intensity, higher = more binding, comparable within an allelic series) in the assay with HOXD13 [4]; 11.6 upbm affinity estimate (log intensity, higher = more binding, comparable within an allelic series) with HOXD13 [5].

On to GTTAATTA, for which the binding signal is 12.3 upbm affinity estimate (log intensity, higher = more binding, comparable within an allelic series) with HOXC10; 12.8 upbm affinity estimate (log intensity, higher = more binding, comparable within an allelic series) with HOXC9; 10.7 upbm affinity estimate (log intensity, higher = more binding, comparable within an allelic series) in the assay with HOXD13 [3]; 11.6 upbm affinity estimate (log intensity, higher = more binding, comparable within an allelic series) with HOXD13 [5].
